Columns and labels:
Assay in all cases: DAPPL (digital affinity profiling via proximity ligation, sequencing); 10 mM Tris-HCl pH 7.5, 50 mM NaCl, 1 mM DTT, 4% glycerol, room temperature, 30 min; GST-TFs on glutathione beads, 16-mer random dsDNA library, 0.1% formaldehyde crosslink after washing; high values mean tight binding
Details in all cases: protein: recombinant; tags: N-terminal GST; dsDNA, one strand shown
SPIC = target: T1, SPIC (Homo sapiens, UniProt Q8N5J4 1-248)
T1 sequence: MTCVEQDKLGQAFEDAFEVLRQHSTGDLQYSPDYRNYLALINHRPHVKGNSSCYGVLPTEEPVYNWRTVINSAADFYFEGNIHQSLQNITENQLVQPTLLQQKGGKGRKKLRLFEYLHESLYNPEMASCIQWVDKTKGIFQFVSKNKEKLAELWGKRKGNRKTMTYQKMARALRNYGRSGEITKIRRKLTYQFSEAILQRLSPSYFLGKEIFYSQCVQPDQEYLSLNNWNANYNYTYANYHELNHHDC
Summary of the method: (§1)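 Binding signal is given per hexamer as its read frequency for a factor divided by its frequency in the tag-only sample. GST-fused human transcription factors were expressed in yeast, captured on glutathione beads, barcoded with DNA and pooled with that sample, then incubated with 200 nmole of a 16-mer random double-stranded DNA library in Tris/NaCl/DTT/glycerol buffer for 30 min at room temperature. The pools were then washed, crosslinked, proximity-ligated, amplified by PCR and sequenced on an Illumina NextSeq500.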

ELK4 = target: T2, ELK4 (Homo sapiens, UniProt P28324-2 1-405)
T2 sequence: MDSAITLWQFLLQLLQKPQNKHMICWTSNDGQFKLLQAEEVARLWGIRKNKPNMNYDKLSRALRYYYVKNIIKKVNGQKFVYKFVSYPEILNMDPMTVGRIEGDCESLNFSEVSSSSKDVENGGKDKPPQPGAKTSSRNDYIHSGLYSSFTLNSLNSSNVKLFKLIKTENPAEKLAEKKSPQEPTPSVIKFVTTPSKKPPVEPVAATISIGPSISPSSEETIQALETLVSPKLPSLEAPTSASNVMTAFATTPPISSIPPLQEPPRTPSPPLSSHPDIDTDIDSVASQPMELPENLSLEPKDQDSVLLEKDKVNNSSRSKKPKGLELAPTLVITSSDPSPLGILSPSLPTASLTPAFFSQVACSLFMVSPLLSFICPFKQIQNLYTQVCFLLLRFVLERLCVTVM
Summary of the method: as §1

SPDEF = target: T3, SPDEF (Homo sapiens, UniProt O95238 1-335)
T3 sequence: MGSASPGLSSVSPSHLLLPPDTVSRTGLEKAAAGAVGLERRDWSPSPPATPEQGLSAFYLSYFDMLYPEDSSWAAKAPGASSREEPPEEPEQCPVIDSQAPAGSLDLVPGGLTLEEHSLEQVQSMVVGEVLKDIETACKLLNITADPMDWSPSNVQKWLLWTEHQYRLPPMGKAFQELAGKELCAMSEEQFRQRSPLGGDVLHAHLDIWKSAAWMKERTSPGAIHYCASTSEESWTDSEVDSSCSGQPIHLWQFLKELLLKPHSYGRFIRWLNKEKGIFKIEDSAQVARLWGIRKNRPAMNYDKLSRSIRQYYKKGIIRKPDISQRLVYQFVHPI
Summary of the method: as §1

FEV = target: T4, FEV (Homo sapiens, UniProt Q99581 1-238)
T4 sequence: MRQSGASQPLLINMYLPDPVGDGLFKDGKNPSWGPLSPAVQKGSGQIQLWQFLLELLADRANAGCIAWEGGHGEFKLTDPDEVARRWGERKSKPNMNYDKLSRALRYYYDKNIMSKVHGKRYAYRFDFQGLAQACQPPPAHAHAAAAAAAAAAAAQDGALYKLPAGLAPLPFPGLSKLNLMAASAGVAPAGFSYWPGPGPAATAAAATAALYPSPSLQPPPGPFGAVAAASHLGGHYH
Summary of the method: as §1

ELF5 = target: T5, ELF5 (Homo sapiens, UniProt Q9UKW6-2 1-255)
T5 sequence: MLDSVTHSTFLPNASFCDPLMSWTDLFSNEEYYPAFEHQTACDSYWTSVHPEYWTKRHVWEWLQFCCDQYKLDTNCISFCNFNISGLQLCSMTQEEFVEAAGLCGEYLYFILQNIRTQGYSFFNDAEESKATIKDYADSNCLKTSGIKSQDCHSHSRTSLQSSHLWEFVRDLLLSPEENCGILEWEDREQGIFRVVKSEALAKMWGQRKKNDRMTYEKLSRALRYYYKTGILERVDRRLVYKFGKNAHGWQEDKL
Summary of the method: as §1

CRX = CRX (Homo sapiens, UniProt O43186 1-299)
CRX, sequence (O43186 whole entry): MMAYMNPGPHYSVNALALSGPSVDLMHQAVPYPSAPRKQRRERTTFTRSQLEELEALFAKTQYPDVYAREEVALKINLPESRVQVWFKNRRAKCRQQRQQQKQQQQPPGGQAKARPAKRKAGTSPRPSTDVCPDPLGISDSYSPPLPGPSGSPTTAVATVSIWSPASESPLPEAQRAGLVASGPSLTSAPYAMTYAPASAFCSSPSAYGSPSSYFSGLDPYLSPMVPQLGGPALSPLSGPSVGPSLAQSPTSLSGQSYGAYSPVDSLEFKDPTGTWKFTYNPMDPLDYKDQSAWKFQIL
Summary of the method: as §1

Sequence | binding signal (SPIC) | binding signal (ELK4) | binding signal (SPDEF) | binding signal (FEV) | binding signal (ELF5) | binding signal (CRX)
GGTCCT | 1.11 fold enrichment (6-mer frequency, TF over GST control) | 1.05 fold enrichment (6-mer frequency, TF over GST control) | 1.1 fold enrichment (6-mer frequency, TF over GST control) | – | – | –
CGATGT | 1.07 fold enrichment (6-mer frequency, TF over GST control) | – | 1.12 fold enrichment (6-mer frequency, TF over GST control) | 1.06 fold enrichment (6-mer frequency, TF over GST control) | – | –
CGCTAT | 1.01 fold enrichment (6-mer frequency, TF over GST control) | 1.07 fold enrichment (6-mer frequency, TF over GST control) | 1.1 fold enrichment (6-mer frequency, TF over GST control) | 1.04 fold enrichment (6-mer frequency, TF over GST control) | 1.16 fold enrichment (6-mer frequency, TF over GST control) | –
GGCCCC | 1.01 fold enrichment (6-mer frequency, TF over GST control) | 1.02 fold enrichment (6-mer frequency, TF over GST control) | 1.05 fold enrichment (6-mer frequency, TF over GST control) | 1.06 fold enrichment (6-mer frequency, TF over GST control) | – | –
GTTACG | 1.05 fold enrichment (6-mer frequency, TF over GST control) | 1.03 fold enrichment (6-mer frequency, TF over GST control) | 1.04 fold enrichment (6-mer frequency, TF over GST control) | – | – | –
GGAAGA | 1.08 fold enrichment (6-mer frequency, TF over GST control) | – | – | 1.05 fold enrichment (6-mer frequency, TF over GST control) | 1.58 fold enrichment (6-mer frequency, TF over GST control) | –
GAAGTC | 1.23 fold enrichment (6-mer frequency, TF over GST control) | – | 1.06 fold enrichment (6-mer frequency, TF over GST control) | 1.22 fold enrichment (6-mer frequency, TF over GST control) | 1.26 fold enrichment (6-mer frequency, TF over GST control) | –
ACGGCA | 1.05 fold enrichment (6-mer frequency, TF over GST control) | – | 1.11 fold enrichment (6-mer frequency, TF over GST control) | – | 1.03 fold enrichment (6-mer frequency, TF over GST control) | –
AGGAAC | 1.23 fold enrichment (6-mer frequency, TF over GST control) | – | 1.05 fold enrichment (6-mer frequency, TF over GST control) | – | 1.28 fold enrichment (6-mer frequency, TF over GST control) | –
AACTGA | 1.37 fold enrichment (6-mer frequency, TF over GST control) | – | – | 1.15 fold enrichment (6-mer frequency, TF over GST control) | 1.01 fold enrichment (6-mer frequency, TF over GST control) | –
GCTGCG | 1.08 fold enrichment (6-mer frequency, TF over GST control) | – | 1.02 fold enrichment (6-mer frequency, TF over GST control) | 1.1 fold enrichment (6-mer frequency, TF over GST control) | 1.04 fold enrichment (6-mer frequency, TF over GST control) | –
AGTATG | 1.04 fold enrichment (6-mer frequency, TF over GST control) | – | – | 1.02 fold enrichment (6-mer frequency, TF over GST control) | 1.06 fold enrichment (6-mer frequency, TF over GST control) | –
TACGGT | 1.02 fold enrichment (6-mer frequency, TF over GST control) | 1.02 fold enrichment (6-mer frequency, TF over GST control) | 1.1 fold enrichment (6-mer frequency, TF over GST control) | – | 1.04 fold enrichment (6-mer frequency, TF over GST control) | 1.03 fold enrichment (6-mer frequency, TF over GST control)
CAGCTA | 1.07 fold enrichment (6-mer frequency, TF over GST control) | 1.16 fold enrichment (6-mer frequency, TF over GST control) | – | 1.02 fold enrichment (6-mer frequency, TF over GST control) | – | 1.05 fold enrichment (6-mer frequency, TF over GST control)
AGCTGT | 1.15 fold enrichment (6-mer frequency, TF over GST control) | 1.04 fold enrichment (6-mer frequency, TF over GST control) | – | 1.04 fold enrichment (6-mer frequency, TF over GST control) | – | 1.02 fold enrichment (6-mer frequency, TF over GST control)
TGTGGC | 1.14 fold enrichment (6-mer frequency, TF over GST control) | 1.16 fold enrichment (6-mer frequency, TF over GST control) | – | 1.13 fold enrichment (6-mer frequency, TF over GST control) | – | –
AGTGTC | 1.11 fold enrichment (6-mer frequency, TF over GST control) | – | 1.05 fold enrichment (6-mer frequency, TF over GST control) | – | 1.15 fold enrichment (6-mer frequency, TF over GST control) | –
TGTGGT | 1.02 fold enrichment (6-mer frequency, TF over GST control) | 1.03 fold enrichment (6-mer frequency, TF over GST control) | 1.07 fold enrichment (6-mer frequency, TF over GST control) | – | 1.03 fold enrichment (6-mer frequency, TF over GST control) | –
GTACGC | 1.2 fold enrichment (6-mer frequency, TF over GST control) | – | – | 1.1 fold enrichment (6-mer frequency, TF over GST control) | 1.06 fold enrichment (6-mer frequency, TF over GST control) | –
ATAAGG | 1.12 fold enrichment (6-mer frequency, TF over GST control) | – | 1.05 fold enrichment (6-mer frequency, TF over GST control) | – | 1.25 fold enrichment (6-mer frequency, TF over GST control) | 1.28 fold enrichment (6-mer frequency, TF over GST control)
TGCGGC | 1.19 fold enrichment (6-mer frequency, TF over GST control) | – | – | 1.02 fold enrichment (6-mer frequency, TF over GST control) | – | –
CACGGA | 1.06 fold enrichment (6-mer frequency, TF over GST control) | 1.05 fold enrichment (6-mer frequency, TF over GST control) | 1.25 fold enrichment (6-mer frequency, TF over GST control) | – | 1.29 fold enrichment (6-mer frequency, TF over GST control) | –
ATACCG | 1.05 fold enrichment (6-mer frequency, TF over GST control) | 1.04 fold enrichment (6-mer frequency, TF over GST control) | 1.19 fold enrichment (6-mer frequency, TF over GST control) | 1.25 fold enrichment (6-mer frequency, TF over GST control) | 1.13 fold enrichment (6-mer frequency, TF over GST control) | –
AAACCG | 1.05 fold enrichment (6-mer frequency, TF over GST control) | – | 1.11 fold enrichment (6-mer frequency, TF over GST control) | 1.33 fold enrichment (6-mer frequency, TF over GST control) | 1.02 fold enrichment (6-mer frequency, TF over GST control) | –
TAACCG | 1.08 fold enrichment (6-mer frequency, TF over GST control) | – | 1.1 fold enrichment (6-mer frequency, TF over GST control) | 1.25 fold enrichment (6-mer frequency, TF over GST control) | 1.05 fold enrichment (6-mer frequency, TF over GST control) | 1.1 fold enrichment (6-mer frequency, TF over GST control)
CGTCGC | 1.07 fold enrichment (6-mer frequency, TF over GST control) | – | 1.24 fold enrichment (6-mer frequency, TF over GST control) | 1.14 fold enrichment (6-mer frequency, TF over GST control) | 1.19 fold enrichment (6-mer frequency, TF over GST control) | –
CGCTGG | 1.01 fold enrichment (6-mer frequency, TF over GST control) | 1.01 fold enrichment (6-mer frequency, TF over GST control) | – | 1.02 fold enrichment (6-mer frequency, TF over GST control) | – | –
GGCTCG | 1.12 fold enrichment (6-mer frequency, TF over GST control) | 1.11 fold enrichment (6-mer frequency, TF over GST control) | – | – | – | –

— PMC7862700, “An all-to-all approach to the identification of sequence-specific readers for epigenetic DNA modifications on cytosine”
